Data on 38 compounds can be found in PubChem BioAssay AID1345085 (National Center for Advancing Translational Sciences (NCATS), 2018).

Records with an inconclusive call do not appear. Calls of active or inactive are those of the source. Calls come from the whole dose curve; as a rule, active = well fitted cell-killing curve with a large enough effect; inconclusive = small, poorly fitted or top-dose-only effect, or effect the other way; inactive = no such curve, though single readings can be large or run the other way. *1 amine or outer side, *2 acyl side, *3 side chain or, on linkers, in order; H or OH if unused. Where a SMILES comes first, the peptide text is derived from it. Bridges are numbered along the chain shown (N, C = ends). Roman numbers before positions name the chains, in order. [ ]: non-standard residue; d: D form. Actinocin(9to1) = Cc1c2oc3c(C)ccc(C(=O)[*:1])c3nc-2c(C(=O)[*:2])c(N)c1=O; NMeV = CN[C@H](C(=O)O)C(C)C; Sar = CNCC(=O)O
% is set by controls: 0 for no effect and ±100 for the full control effect; potency is the fitted concentration of half-maximal effect.

The subject of this test is Jar. The test is described as follows: Confirmatory qHTS for gynecologic anti-cancer compounds from libraries of approved drugs and bioactive compounds. Note: nearly all actives have a fitted effect of over 55% in size. Conditions: gynecologic cancer cell panel viability, ATPlite luminescence, 48 h; series mostly up to 57.6 µM. The method in brief:
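1,000 cells/well; 16 h pre-incubation 37 C, 5% CO2; pin-transferred cpd in DMSO, 11 conc (1:3), 57.5 uM–0.977 nM; 48 h; ATPlite, 15 min RT; luminescence → IC50.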
On to `COCCOc1ccc2c(c1)ncn2-c1ccc2cccc(N3CCC(N)CC3)c2n1`, for which the Potency result is “inactive”.

For `COc1ccc(CCC(=O)c2c(O)cc(O[C@@H]3O[C@H](CO)[C@@H](O)[C@H](O)[C@H]3O[C@@H]3O[C@@H](C)[C@H](O)[C@@H](O)[C@H]3O)cc2O)cc1O`, the Potency result was “inactive”.

Take `CC1=C(CO)C(=O)O[C@@H]([C@@H](C)[C@H]2CC[C@H]3[C@@H]4C[C@H]5O[C@]56[C@@H](O)C=CC(=O)[C@]6(C)[C@H]4CC[C@]23C)C1`: the Potency was 8.41 µM (active).

`COc1ccc(-c2ccc3c(N4CCOCC4C)nc(N4CCOCC4C)nc3n2)cc1CO` (stereo not drawn): the Potency result was “inactive”.

`N=C(N)c1ccc(OCCCCCOc2ccc(C(=N)N)cc2)cc1`: the Potency was 5.44 µM (active).

For the compound `COc1cc2c(NC3CCN(C(C)C)CC3)nc(C3CCCCC3)nc2cc1OCCCN1CCCC1`, the Potency is 10.9 µM (active).

As to `CNC(=O)c1ccccc1Nc1nc(Nc2ccc(N3CCOCC3)cc2OC)ncc1Cl`, the Potency was 19.3 µM (active).

For the compound `Cc1nc(NC(=O)N2CCCC2C(N)=O)sc1-c1ccnc(C(C)(C)C(F)(F)F)c1` (stereo not drawn), the Potency was 12.2 µM (active).

Take `CNCc1ccc(-c2[nH]c3cc(F)cc4c3c2CCNC4=O)cc1`: the Potency result is “inactive”.

Take `Cc1nc(Nc2ncc(C(=O)Nc3c(C)cccc3Cl)s2)cc(N2CCN(CCO)CC2)n1`: the Potency is 21.7 µM (active).

Take `Cn1c(=O)c(F)c(Nc2ccc(I)cc2F)c2c(=O)n(CC(O)CO)cnc21` (stereo not drawn): the Potency entry is “inactive”.

On to `CCN(CC)CCNC(=O)c1c(C)[nH]c(/C=C2\C(=O)Nc3ccc(F)cc32)c1C`, for which the Potency is 25.1 µM (active).

For the compound `C[C@@H](Oc1cc(-c2cnn(C3CCNCC3)c2)cnc1N)c1c(Cl)ccc(F)c1Cl`, the Potency is 15.3 µM (active).

In the case of `O=c1cc(CN2CCOCC2)occ1OCCCCCSc1ccnc2cc(C(F)(F)F)ccc12`, the Potency was 7.69 µM (active).

For the compound `CC(C)(C)C(=O)OCOP(=O)(COCCn1cnc2c(N)ncnc21)OCOC(=O)C(C)(C)C`, the Potency is 9.68 µM (active).

Take `COc1ccc(-c2nc3ccc(C4=NNC(=O)CC4C)cc3[nH]2)cc1` (stereo not drawn): the Potency was 21.7 µM (active).

Regarding `CCC1C(=O)N(C)c2cnc(Nc3ccc(C(=O)NC4CCN(C)CC4)cc3OC)nc2N1C1CCCC1` (stereo not drawn), the Potency is 0.0217 µM (active).

`c1nc2nc(Nc3ccc(N4CCOCC4)cc3)nc(NC3CCCCC3)c2[nH]1`: the Potency is 9.43 µM (active).

Consider `Cc1cc(SCc2sc(-c3ccc(C(F)(F)F)cc3)nc2C)ccc1OCC(=O)O`, for which the Potency result was “inactive”.

For `Cc1c2oc3c(C)ccc(C(=O)N[C@@H]4C(=O)N[C@H](C(C)C)C(=O)N5CCC[C@H]5C(=O)N(C)CC(=O)N(C)[C@@H](C(C)C)C(=O)O[C@@H]4C)c3nc-2c(C(=O)N[C@@H]2C(=O)N[C@H](C(C)C)C(=O)N3CCC[C@H]3C(=O)N(C)CC(=O)N(C)[C@@H](C(C)C)C(=O)O[C@@H]2C)c(N)c1=O` (I: T[dV]P[Sar][NMeV] / II: T[dV]P[Sar][NMeV]; ester I:1-I:C, II:1-II:C; linker I:N-II:N via Actinocin(9to1)), the Potency is 1.72 µM (active).

In the case of `C1CCC(C(CC2CCCCN2)C2CCCCC2)CC1` (stereo not drawn), the Potency was 24.3 µM (active).

For the compound `Cc1cnc(CNC(=O)c2c(=O)c3ccc(N4CCCN(C)CC4)nc3n3c2sc2ccccc23)cn1`, the activity change, negative = viability loss was 14.2% [at 10.7 µM] (inactive).

Take `Cc1ccc(C(=O)Nc2ccc(CN3CCN(C)CC3)c(C(F)(F)F)c2)cc1C#Cc1cnc2[nH]ncc2c1`: the Potency entry was “inactive”.

As to `CC(C)Oc1ccc2c(=O)c(-c3ccccc3)coc2c1`, the Potency is 21.7 µM (active).

For the compound `NC(=O)Nc1cc(-c2cccc(F)c2)sc1C(=O)NC1CCCNC1` (stereo not drawn), the Potency is 1.22 µM (active).

For the compound `Cc1nc(N)nc(N)c1-c1ccc(Cl)c(Cl)c1`, the Potency was 4.85 µM (active).

Turning to `CC(=O)O[C@H]1C(=O)[C@@]2(C)[C@H]([C@H](OC(=O)c3ccccc3)[C@]3(O)C[C@H](OC(=O)[C@H](O)[C@@H](NC(=O)c4ccccc4)c4ccccc4)C(C)=C1C3(C)C)[C@]1(OC(C)=O)CO[C@@H]1C[C@@H]2O`, the Potency was 0.0366 µM (active).

As for `CC(C)(C(=O)NCC(F)(F)C(F)(F)F)C(=O)NC1C(=O)Nc2ccccc2-c2ccccc21` (stereo not drawn), the Potency result was “inactive”.

As for `Cn1cc(-c2[nH]c3cc(NC(=O)[C@H](N)C4CCCCC4)cc4c3c2C=NNC4=O)cn1`, the Potency is 10.9 µM (active).

As for `Nc1ccn([C@@H]2O[C@H](CO)[C@@H](O)C2(F)F)c(=O)n1`, the Potency result is “inactive”.

In the case of `CC(C)[C@@H](CS(=O)(=O)C(C)C)N1C(=O)[C@@](C)(CC(=O)O)C[C@H](c2cccc(Cl)c2)[C@H]1c1ccc(Cl)cc1`, the Potency is 2.73 µM (active).

Take `Cc1nc2ccc(CN(C)c3ccc(C(=O)NC(CCC(=O)O)C(=O)O)s3)cc2c(=O)[nH]1` (stereo not drawn): the Potency result was “inactive”.

Consider `CNC1CCC(N(Cc2cccc(-c3ccncc3)c2)C(=O)c2sc3ccccc3c2Cl)CC1` (stereo not drawn), for which the Potency was 34.3 µM (active).

Take `COc1cccc2c1C(=O)c1c(O)c3c(c(O)c1C2=O)C[C@@](O)(C(=O)CO)C[C@@H]3O[C@H]1C[C@H](N)[C@H](O)[C@H](C)O1`: the Potency was 1.72 µM (active).

Regarding `CC(C)n1nc(-c2cc3cc(O)ccc3[nH]2)c2c(N)ncnc21`, the Potency is 5.44 µM (active).

As to `C[C@]12CCC(=O)C=C1[C@@H]1C[C@@H]1[C@H]1[C@@H]3[C@@H]4C[C@@H]4[C@@]4(CCC(=O)O4)[C@@]3(C)CC[C@@H]12`, the Potency entry is “inactive”.

Consider `CC(Oc1ccc2[nH]nc(/C=C/c3cnn(CCO)c3)c2c1)c1c(Cl)cncc1Cl` (stereo not drawn), for which the Potency result is “inactive”.

As to `O=c1[nH]c(=O)n([C@H]2C[C@H](O)[C@@H](CO)O2)cc1C(F)(F)F`, the Potency entry was “inactive”.
